# Assay outcomes (PubChem)
# Compounds with a hit are over-represented: about 14% of the library has one in this group of screens.
# USP8 inh – blocks human USP8 ubiquitin-rhodamine cleavage; purified USP8, Ub-rhodamine cleavage fluorescence, 30 min; inhibition, % at 20 µM; P40818; 47,000 compounds, 4.2% hits
# Target sequence (P40818 whole entry, looked up): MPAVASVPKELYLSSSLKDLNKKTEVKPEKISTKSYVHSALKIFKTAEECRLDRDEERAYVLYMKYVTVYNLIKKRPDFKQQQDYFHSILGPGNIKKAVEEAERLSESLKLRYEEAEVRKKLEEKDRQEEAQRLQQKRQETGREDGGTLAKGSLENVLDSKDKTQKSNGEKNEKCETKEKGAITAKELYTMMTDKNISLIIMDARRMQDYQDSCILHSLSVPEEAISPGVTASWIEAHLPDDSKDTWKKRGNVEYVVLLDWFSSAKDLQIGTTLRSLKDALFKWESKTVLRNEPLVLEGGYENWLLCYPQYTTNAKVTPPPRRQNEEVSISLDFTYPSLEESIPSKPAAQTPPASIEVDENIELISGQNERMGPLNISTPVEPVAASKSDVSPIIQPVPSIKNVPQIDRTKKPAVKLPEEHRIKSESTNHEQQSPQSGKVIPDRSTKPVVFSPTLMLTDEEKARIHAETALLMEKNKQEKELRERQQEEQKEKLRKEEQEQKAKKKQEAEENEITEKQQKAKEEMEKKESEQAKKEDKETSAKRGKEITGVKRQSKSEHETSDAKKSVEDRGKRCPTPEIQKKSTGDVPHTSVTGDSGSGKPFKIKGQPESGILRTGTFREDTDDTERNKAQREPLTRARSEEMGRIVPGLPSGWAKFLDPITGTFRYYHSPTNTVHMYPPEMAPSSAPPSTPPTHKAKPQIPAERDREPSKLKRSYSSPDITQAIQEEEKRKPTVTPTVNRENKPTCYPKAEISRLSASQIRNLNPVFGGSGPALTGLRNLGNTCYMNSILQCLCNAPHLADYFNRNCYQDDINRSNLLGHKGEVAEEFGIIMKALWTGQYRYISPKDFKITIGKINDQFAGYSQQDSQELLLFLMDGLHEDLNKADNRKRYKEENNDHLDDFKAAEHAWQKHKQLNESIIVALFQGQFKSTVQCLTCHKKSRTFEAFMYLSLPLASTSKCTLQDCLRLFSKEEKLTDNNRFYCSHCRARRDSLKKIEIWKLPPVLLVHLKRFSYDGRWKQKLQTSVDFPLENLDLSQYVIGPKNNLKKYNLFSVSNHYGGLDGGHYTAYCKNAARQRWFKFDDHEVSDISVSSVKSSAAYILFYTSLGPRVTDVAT
# USP28 inh – inhibitors of human USP28 deubiquitinase; Q96RU2; purified USP28, Ub-rhodamine cleavage fluorescence, 30 min; inhibition, % at 25 µM; 47,000 compounds, 3% hits; AID 1645857
# USP30 block – blocks human USP30 ubiquitin-rhodamine cleavage; Q70CQ3; purified USP30, Ub-rhodamine cleavage fluorescence; inhibition, % at 25 µM; 47,000 compounds, 5.3% hits; AID 1645860
# USP10 inh – blocks human USP10 ubiquitin-rhodamine cleavage; inhibition, % at 20 µM; Q14694; 47,000 compounds, 1.1% hits; purified USP10, Ub-rhodamine fluorescence, 60 min
# USP17 inh – human USP17-like deubiquitinase inhibition | AID 1645855 | inhibition, % at 50 µM | 47,000 compounds, 6.5% hits | purified USP17, Ub-rhodamine cleavage fluorescence, 3 h | A8MUK1
# * hit, by the source's call; / = no result shown. Rule as the data show it: active = inhibition above about 30%; inactive = the rest.
SMILES,USP8 inh,USP28 inh,USP30 block,USP10 inh,USP17 inh
Clc1ccc2nc(N3CCc4ccccc4C3)sc2c1,28,17,10,-1,-6
COc1cccc(-c2cn[nH]c2C2CCCN2CC(=O)N2CCOCC2)c1 (centres undefined),0,-13,-19,-4,0
O=C(Cn1cccc1-c1nnc(C2CC2)o1)N1CCN(c2ccccc2)CC1,0,/,/,-2,-10
Cc1nccn1Cc1noc(-c2ccc3c(c2)OCO3)n1,0,6,-4,-1,-8
COc1cnc(CSc2ncccn2)cc1OCC(=O)Nc1c(C)cc(C)cc1C,-69,-9,0,-2,-23
CCn1c(CNc2ccc(C)cc2)nnc1SCC(=O)Nc1ccccc1F,1,28,16,1,-8
COc1cc(Cl)ccc1C(=O)Nc1cccc(-n2cnnn2)c1C,9,21,47*,13,82*
Cc1ccc(S(=O)(=O)N(CC#N)c2nc3nc(C)c(Cl)c(C)n3n2)cc1,18,33*,16,-2,-1
Cc1cc(C)cc(NS(=O)(=O)c2cc3c4c(c2)CC(=O)N4CCC3)c1,7,4,-7,1,-12
CC(=O)N[C@H](C)C(=O)N1CCC2(C/C=C/CCOc3ccccc3C(=O)NC2)CC1,1,5,11,0,-1
CCOc1cccc(C(=O)Nc2nc(-c3ccc(OCC)c(OC)c3)ns2)c1,-7,4,6,-4,18
Cc1ccc(Cc2nc(-c3ccc(=O)[nH]c3)no2)cc1,-4,91*,-3,1,0
COc1ccc(C(CC(=O)NCc2cccc(OC)c2)n2cccc2)cc1 (centres undefined),-2,1,11,0,38*
CNc1nc(C2CCCCN2C(=O)c2ccccc2)nc2c1CCN(C(C)=O)C2 (centres undefined),0,-7,-2,0,0
O=C(Nc1ccc2c(c1)OCO2)C1CCN(Cc2nc3ccccc3s2)CC1,14,70*,-6,-1,5
COc1cccc(OC)c1C(=O)OCC(=O)Nc1ccc(Oc2ccccc2)cc1,11,34*,23,8,14
N#CCCc1c(-c2ccccc2)nc2[nH]c3ccccc3n2c1=O,39*,6,11,12,16
COc1cc2c(=O)n(CC3CCCO3)c(=O)n(CC(=O)Nc3ccc4c(c3)OCCO4)c2cc1OC (centres undefined),12,14,38*,-1,49*
CC(=O)c1ccc(NC(=O)CN2CCc3ccccc3C2)cc1,4,-10,-9,1,-8
COc1c(C)c(C(O)C(C)O)c2[nH]c3ccc(CC=C(C)C)cc3c2c1O (centres undefined),63*,48*,48*,4,99*
Cc1cc(=O)n(CC(=O)NCc2ccc(F)cc2)c(-c2ccccc2)n1,0,5,39*,1,4
Cc1ccc(-n2nnc(C(=O)NCc3ccncc3)c2-c2cccnc2)cc1,0,-1,7,1,2
COc1cc2c(=O)n(CCCC(=O)NCC3CCCO3)c(=O)n(CC(=O)NC3CCCCC3)c2cc1OC (centres undefined),12,11,33*,2,3
COc1ccc(CCNC(=O)C(=O)NCc2ccc(Cl)cc2)cc1OC,-9,17,24,2,41*
CC(C)(C)OC(=O)N1Cc2ccccc2C[C@H]1C(=O)N1CCC(C(=O)N[C@H](CC(N)=O)C(=O)O)(c2ccccc2)CC1,50*,6,0,1,22
SMILES,USP8 inh,USP28 inh,USP30 block,USP10 inh,USP17 inh
Cc1ccc(OCC(=O)NCc2ccc3c(c2)OCO3)c([N+](=O)[O-])n1,-119,-8,-7,-2,-21
O=c1[nH]c(=O)n(CCc2ccccc2)c2c1CN(C1CCCC1)CN2,-5,-3,4,2,4
CC1=C(c2ccc(F)cc2)S(=O)(=O)N=C1Nc1ccc(Cl)cc1,0,5,0,4,56*
COc1ccc(/C=C/C(=O)Nc2cc(C)ccn2)cc1,-3,46*,29,-1,13
CC(=O)c1ccc(OCCCC(=O)Nc2nc3c(C)cccc3s2)cc1,20,14,17,2,36*
CCN1C[C@H]2C3(CCN(C(=O)c4cccnc4)CC3)CC[C@@]2(C(=O)N(C)C)C1,-58,-5,-20,0,-13
CO[C@H]1CC[C@H](O)c2c1oc1c3c4c(c(O)c1c2=O)-c1c(cc2c(Cl)c(C)n(N)c(=O)c2c1O)C[C@@H]4OCO3,26,59*,1,23,62*
CCOC(=O)c1ccc(NC(=O)Cn2c(=O)n(CC(=O)NCCc3ccc(OC)c(OC)c3)c(=O)c3sccc32)cc1,13,21,66*,3,25
NCc1ccc([C@@H]2CN(C(=O)c3ccc4ncccc4c3)C[C@H]2c2ccn[nH]2)cc1,-12,/,/,-2,68*
Cc1cc(OCC(=O)Nc2c(C)cccc2C)nc(N2CCCCCC2)n1,2,5,9,-2,30*
COc1ccc(C(C)(C)C)cc1S(=O)(=O)N1CCN(c2nc(C)cc(N(C)C)n2)CC1,-5,-6,-26,-3,-6
Cc1ccc2nc(CNC(=O)c3ccccc3-c3nc(-c4ccc(F)cc4)no3)[nH]c2c1,19,17,-20,10,78*
COc1cc2c(cc1OC)CN(Cc1cc(=O)n3ccsc3n1)CC2,56*,-45,-222,-12,11
CCOC(=O)Cn1c(=O)cc(C)c2cccc(C)c21,0,-114,19,4,0
N#Cc1ccc(N2CCC(C3CCCCCN3C(=O)C3CCOCC3)CC2)nc1 (centres undefined),-3,11,12,-1,5
Cc1c(C#N)c2ccccc2n1CC(=O)NCC1CCCO1 (centres undefined),1,-8,-30,-3,-7
O=C(CSc1n[nH]c2nc3ccccc3n12)Nc1ccc2c(c1)OCCO2,-6,31*,10,2,27
Cc1cc(C2CCCN2S(=O)(=O)c2ccc3c(c2)OCCO3)no1 (centres undefined),29,19,20,0,16
COc1ccc2[nH]c3c(NCCc4ccccc4OC)ncnc3c2c1,1,-11,-23,-12,34*
O=C(Nc1ccc2c(c1)OCCO2)Nc1ccccc1OCc1cc(=O)n2ccccc2n1,-8,8,-4,-2,4
O=c1c(NCc2ccccc2Cl)nccn1Cc1ccc(F)cc1,21,30*,30*,9,19
